PubChem BioAssay (NCATS)
Records with an inconclusive call do not appear. Entries that show only a call come without a potency. The source made the active and inactive calls. Calls come from the whole dose curve; as a rule, active = well fitted curve in the direction sought with a large enough effect; inconclusive = small, poorly fitted or top-dose-only effect, or another doubt; inactive = no such curve, though single readings can be large; an effect the other way counts as inactive or inconclusive.

Experiment: qHTS of pediatric cancer cell lines to identify multiple opportunities for drug repurposing: Primary screen for LAN-5 cells (AID 1347100)
Conditions: LAN-5 neuroblastoma viability, CellTiter-Glo luminescence, 48 h; series mostly up to 46 µM
Summary of the method: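 Viability after 48 h compound treatment at 37C, 500-1,000 cells/well, read as ATP luminescence with CellTiter-Glo. Primary screens used 11-point (MIPE, 0.78 nM-46 µM) or 8-point (NPC, 0.59 nM-46 µM) final concentrations; follow-up screens used 11-point dilutions.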
Potency is the fitted concentration of half-maximal effect.

Question: Which Potency does the source give for `CNC(=O)CN(CCN(CCN(CC(=O)[O-])CC(=O)NC)CC(=O)[O-])CC(=O)[O-].O.[Gd+3]` here?
Answer: Its Potency is “inactive”.

Question: Which Potency does the source give for `OC(CCN1CCCCC1)(c1ccccc1)c1ccccc1` here?
Answer: The Potency was “inactive”.

Question: With `COc1cc2c(cc1OC)[C@@H]1CC(=O)[C@@H](CC(C)C)CN1CC2` as the compound, how does the Potency read?
Answer: Its Potency is “inactive”.

Question: For `CC1(C)O[C@@H]2C[C@H]3[C@@H]4CCC5=CC(=O)CC[C@]5(C)[C@@]4(F)[C@@H](O)C[C@]3(C)[C@]2(C(=O)CCl)O1`, which Potency is on record?
Answer: Its Potency is “inactive”.

Question: Which Potency does the source give for `CCCC(=O)O[C@]1(C(=O)CO)CC[C@H]2[C@@H]3CCC4=CC(=O)CC[C@]4(C)[C@H]3[C@@H](O)C[C@@]21C` here?
Answer: The Potency was “inactive”.

Question: Which Potency does the source give for `C[C@]12CC[C@H]3[C@@H](CCC4=CC(=O)CC[C@@]43C)[C@@H]1CC[C@@H]2C(=O)CO` here?
Answer: Its Potency is “inactive”.

Question: For `C[C@@H]1C[C@H]2[C@@H]3CCC4=CC(=O)C=C[C@]4(C)[C@@]3(F)[C@@H](O)C[C@]2(C)[C@H]1C(=O)CO`, which Potency is on record?
Answer: Its Potency is “inactive”.

Question: Which Potency does the source give for `C[C@@H]1C[C@H]2[C@@H]3C[C@H](F)C4=CC(=O)C(Cl)=C[C@]4(C)[C@@]3(F)[C@@H](O)C[C@]2(C)[C@@]1(O)C(=O)CO` here?
Answer: The Potency was “inactive”.

Question: With `CC(=O)[C@H]1CC[C@H]2[C@@H]3C[C@H](C)C4=CC(=O)CC[C@]4(C)[C@H]3[C@@H](O)C[C@]12C` as the compound, how does the Potency read?
Answer: Its Potency is “inactive”.

Question: For `O=C(OCC(O)CO)c1ccccc1Nc1ccnc2cc(Cl)ccc12` (stereo unspecified), which Potency is on record?
Answer: The Potency was “inactive”.

Question: For `CC(=O)Oc1ccc(C(c2ccc(OC(C)=O)cc2)c2ccccn2)cc1`, which Potency is on record?
Answer: Its Potency is “inactive”.

Question: Which Potency does the source give for `O=C(COc1ccc(Cl)cc1)N1CCN(Cc2ccc3c(c2)OCO3)CC1` here?
Answer: Its Potency is “inactive”.

Question: Which Potency does the source give for `CCOC(=O)n1ccn(C)c1=S` here?
Answer: The Potency was “inactive”.

Question: With `COc1cc(C(=S)N2CCOCC2)cc(OC)c1OC` as the compound, how does the Potency read?
Answer: The Potency was “inactive”.

Question: For `CCCCC(=O)O[C@]1(C(=O)CO)CC[C@H]2[C@@H]3CCC4=CC(=O)CC[C@]4(C)[C@H]3[C@@H](O)C[C@@]21C`, which Potency is on record?
Answer: The Potency was “inactive”.

Question: With `CCN(CC)CCOC(=O)C(c1ccccc1)C1CCCCC1` (stereo unspecified) as the compound, how does the Potency read?
Answer: Its Potency is “inactive”.

Question: Which Potency does the source give for `O=C(CCCN1CCC(O)(c2ccc(Br)cc2)CC1)c1ccc(F)cc1` here?
Answer: Its Potency is “inactive”.

Question: For `NC(CS)C(=O)O` (stereo unspecified), which Potency is on record?
Answer: Its Potency is “inactive”.

Question: Which Potency does the source give for `Cc1c(F)c(N2CCNC(C)C2)cc2c1c(=O)c(C(=O)O)cn2C1CC1` (stereo unspecified) here?
Answer: The Potency was “inactive”.

Question: For `CC(=O)OCC(=O)[C@@]1(O)CC[C@H]2[C@@H]3CCC4=CC(=O)C=C[C@]4(C)[C@H]3[C@@H](O)C[C@@]21C`, which Potency is on record?
Answer: Its Potency is “inactive”.

Question: Which Potency does the source give for `COc1cc(/C=C/C(=O)O[C@H]2CC[C@]34C[C@]35CC[C@]3(C)[C@@H]([C@H](C)CCC=C(C)C)CC[C@@]3(C)[C@@H]5CC[C@H]4C2(C)C)ccc1O` here?
Answer: Its Potency is “inactive”.

Question: Which Potency does the source give for `CCCCCCCCCCCCCCNCCO` here?
Answer: Its Potency is “inactive”.

Question: Which Potency does the source give for `CC1(C)O[C@@H]2C[C@H]3[C@@H]4C[C@H](F)C5=CC(=O)CC[C@]5(C)[C@H]4[C@@H](O)C[C@]3(C)[C@]2(C(=O)CO)O1` here?
Answer: Its Potency is “inactive”.

Question: Which Potency does the source give for `CC(C)(CO)[C@@H](O)C(=O)NCCCO` here?
Answer: Its Potency is “inactive”.

Question: For `CCN(CC)C(=O)N1CCN(C)CC1`, which Potency is on record?
Answer: Its Potency is “inactive”.

Question: For `NC(CO)(CO)CO`, which Potency is on record?
Answer: The Potency was “inactive”.

Question: For `NCCCC[C@H](N[C@@H](CCc1ccccc1)C(=O)O)C(=O)N1CCC[C@H]1C(=O)O`, which Potency is on record?
Answer: The Potency was “inactive”.

Question: With `O=C(O)CNC(=O)c1ccccc1` as the compound, how does the Potency read?
Answer: Its Potency is “inactive”.

Question: With `Cc1nc2n(c(=O)c1CCN1CCC(c3noc4cc(F)ccc34)CC1)CCC[C@H]2O` as the compound, how does the Potency read?
Answer: The Potency was “inactive”.

Question: For `O=c1[nH]c(=O)n([C@H]2C[C@H](O)[C@@H](CO)O2)cc1C(F)(F)F`, which Potency is on record?
Answer: Its Potency is 1.33 µM (active).

Question: With `CC(Cc1ccccc1)(NC(=O)CN)c1ccccc1` (stereo unspecified) as the compound, how does the Potency read?
Answer: Its Potency is “inactive”.

Question: For `OCc1ccccc1O`, which Potency is on record?
Answer: The Potency was “inactive”.

Question: With `CO/N=C1\CN(c2nc3c(cc2F)c(=O)c(C(=O)O)cn3C2CC2)CC1CN` (stereo unspecified) as the compound, how does the Potency read?
Answer: The Potency was “inactive”.

Question: With `C[C@]12CCC(=O)C=C1[C@@H]1C[C@@H]1[C@H]1[C@@H]3[C@@H]4C[C@@H]4[C@@]4(CCC(=O)O4)[C@@]3(C)CC[C@@H]12` as the compound, how does the Potency read?
Answer: Its Potency is “inactive”.

Question: Which Potency does the source give for `c1ccc(CNCCNCc2ccccc2)cc1` here?
Answer: The Potency was “inactive”.

Question: For `OC[C@H]1O[C@H](O[C@]2(CCl)O[C@H](CCl)[C@@H](O)[C@@H]2O)[C@H](O)[C@@H](O)[C@H]1Cl`, which Potency is on record?
Answer: Its Potency is “inactive”.

Question: For `O=C1OC2(c3ccc(O)cc3Oc3cc(O)ccc32)c2ccccc21`, which Potency is on record?
Answer: Its Potency is “inactive”.

Question: For `C[C@]12CC[C@@H]3c4ccc(O)cc4CC[C@H]3[C@@H]1C[C@@H](O)[C@@H]2O`, which Potency is on record?
Answer: The Potency was “inactive”.

Question: For `NCCC(O)(P(=O)(O)O)P(=O)(O)O`, which Potency is on record?
Answer: Its Potency is “inactive”.

Experiment: qHTS of pediatric cancer cell lines to identify multiple opportunities for drug repurposing: Primary screen for BT-12 cells (AID 1347101); note: nearly all actives have a fitted effect of over 25% in size
Conditions: BT-12 viability, CellTiter-Glo luminescence, 48 h; series mostly up to 57.3 µM
Summary of the method: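 Cells (500-1,000/well) rested 5 h, then received compounds for 48 h; metabolically active cells were measured by CellTiter-Glo luminescence. Final concentrations spanned up to 46 µM (MIPE, 11-point) or 0.59 nM-46 µM (NPC, 8-point) in primary screens, 11-point in follow-ups.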

Question: With `CNC(=O)CN(CCN(CCN(CC(=O)[O-])CC(=O)NC)CC(=O)[O-])CC(=O)[O-].O.[Gd+3]` as the compound, how does the Potency read?
Answer: The Potency was “inactive”.

Question: With `OC(CCN1CCCCC1)(c1ccccc1)c1ccccc1` as the compound, how does the Potency read?
Answer: Its Potency is “inactive”.

Question: With `COc1cc2c(cc1OC)[C@@H]1CC(=O)[C@@H](CC(C)C)CN1CC2` as the compound, how does the Potency read?
Answer: The Potency was “inactive”.

Question: With `CCCC(=O)O[C@]1(C(=O)CO)CC[C@H]2[C@@H]3CCC4=CC(=O)CC[C@]4(C)[C@H]3[C@@H](O)C[C@@]21C` as the compound, how does the Potency read?
Answer: Its Potency is “inactive”.

Question: For `C[C@@H]1C[C@H]2[C@@H]3CCC4=CC(=O)C=C[C@]4(C)[C@@]3(F)[C@@H](O)C[C@]2(C)[C@H]1C(=O)CO`, which Potency is on record?
Answer: The Potency was “inactive”.

Question: Which Potency does the source give for `C[C@@H]1C[C@H]2[C@@H]3C[C@H](F)C4=CC(=O)C(Cl)=C[C@]4(C)[C@@]3(F)[C@@H](O)C[C@]2(C)[C@@]1(O)C(=O)CO` here?
Answer: Its Potency is “inactive”.

Question: With `O=C(OCC(O)CO)c1ccccc1Nc1ccnc2cc(Cl)ccc12` (stereo unspecified) as the compound, how does the Potency read?
Answer: The Potency was “inactive”.

Question: With `CC(=O)Oc1ccc(C(c2ccc(OC(C)=O)cc2)c2ccccn2)cc1` as the compound, how does the Potency read?
Answer: Its Potency is “inactive”.

Question: With `CCOC(=O)n1ccn(C)c1=S` as the compound, how does the Potency read?
Answer: The Potency was “inactive”.

Question: For `COc1cc(C(=S)N2CCOCC2)cc(OC)c1OC`, which Potency is on record?
Answer: The Potency was “inactive”.

Question: For `CCCCC(=O)O[C@]1(C(=O)CO)CC[C@H]2[C@@H]3CCC4=CC(=O)CC[C@]4(C)[C@H]3[C@@H](O)C[C@@]21C`, which Potency is on record?
Answer: Its Potency is “inactive”.

Question: For `O=C(CCCN1CCC(O)(c2ccc(Br)cc2)CC1)c1ccc(F)cc1`, which Potency is on record?
Answer: Its Potency is “inactive”.

Question: With `NC(CS)C(=O)O` (stereo unspecified) as the compound, how does the Potency read?
Answer: The Potency was “inactive”.

Question: Which Potency does the source give for `Cc1c(F)c(N2CCNC(C)C2)cc2c1c(=O)c(C(=O)O)cn2C1CC1` (stereo unspecified) here?
Answer: The Potency was “inactive”.

Question: For `CC(=O)OCC(=O)[C@@]1(O)CC[C@H]2[C@@H]3CCC4=CC(=O)C=C[C@]4(C)[C@H]3[C@@H](O)C[C@@]21C`, which Potency is on record?
Answer: The Potency was “inactive”.

Question: With `COc1cc(/C=C/C(=O)O[C@H]2CC[C@]34C[C@]35CC[C@]3(C)[C@@H]([C@H](C)CCC=C(C)C)CC[C@@]3(C)[C@@H]5CC[C@H]4C2(C)C)ccc1O` as the compound, how does the Potency read?
Answer: Its Potency is “inactive”.

Question: For `CCCCCCCCCCCCCCNCCO`, which Potency is on record?
Answer: The Potency was “inactive”.

Question: Which Potency does the source give for `CC1(C)O[C@@H]2C[C@H]3[C@@H]4C[C@H](F)C5=CC(=O)CC[C@]5(C)[C@H]4[C@@H](O)C[C@]3(C)[C@]2(C(=O)CO)O1` here?
Answer: Its Potency is “inactive”.

Question: With `CC(C)(CO)[C@@H](O)C(=O)NCCCO` as the compound, how does the Potency read?
Answer: Its Potency is “inactive”.

Question: For `CCN(CC)C(=O)N1CCN(C)CC1`, which Potency is on record?
Answer: The Potency was “inactive”.

Question: For `NC(CO)(CO)CO`, which Potency is on record?
Answer: The Potency was “inactive”.

Question: For `NCCCC[C@H](N[C@@H](CCc1ccccc1)C(=O)O)C(=O)N1CCC[C@H]1C(=O)O`, which Potency is on record?
Answer: The Potency was “inactive”.

Question: With `O=C(O)CNC(=O)c1ccccc1` as the compound, how does the Potency read?
Answer: Its Potency is “inactive”.

Question: With `Cc1nc2n(c(=O)c1CCN1CCC(c3noc4cc(F)ccc34)CC1)CCC[C@H]2O` as the compound, how does the Potency read?
Answer: The Potency was “inactive”.

Question: With `O=c1[nH]c(=O)n([C@H]2C[C@H](O)[C@@H](CO)O2)cc1C(F)(F)F` as the compound, how does the Potency read?
Answer: The Potency was 13.8 µM (active).

Question: With `CC(Cc1ccccc1)(NC(=O)CN)c1ccccc1` (stereo unspecified) as the compound, how does the Potency read?
Answer: Its Potency is “inactive”.

Question: With `OCc1ccccc1O` as the compound, how does the Potency read?
Answer: Its Potency is “inactive”.

Question: For `c1ccc(CNCCNCc2ccccc2)cc1`, which Potency is on record?
Answer: The Potency was “inactive”.

Question: With `OC[C@H]1O[C@H](O[C@]2(CCl)O[C@H](CCl)[C@@H](O)[C@@H]2O)[C@H](O)[C@@H](O)[C@H]1Cl` as the compound, how does the Potency read?
Answer: Its Potency is “inactive”.

Question: With `O=C1OC2(c3ccc(O)cc3Oc3cc(O)ccc32)c2ccccc21` as the compound, how does the Potency read?
Answer: The Potency was “inactive”.

Question: For `C[C@]12CC[C@@H]3c4ccc(O)cc4CC[C@H]3[C@@H]1C[C@@H](O)[C@@H]2O`, which Potency is on record?
Answer: Its Potency is “inactive”.

Question: Which Potency does the source give for `NCCC(O)(P(=O)(O)O)P(=O)(O)O` here?
Answer: Its Potency is “inactive”.
